Results reported in PubChem BioAssay AID651860 (Broad Institute, 2012).
Potency and affinity values are given separately. Activity calls are given as the source filed them.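 Rule for the calls: active = compounds lowering HepG2 cell ATP luminescence with a fitted half-maximal concentration at most twice the top tested dose; inconclusive = flat fit with 30 to 70 percent signal loss, or poor fit; inactive = the rest.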

Experiment: HepG2 cell cytotoxicity, dose response, cytotoxicity control, luminescence plate reader, powder samples, set 2 (AID 651860)

SMILES	outcome
O=C(O)c1ccccc1C(=O)NC[C@@H]1c2ccccc2CCN1C(=O)[C@@H]1CCCC[C@@H]1C(=O)O	inactive
C=CC(=O)NC[C@@H]1c2ccccc2CCN1C(=O)[C@@H]1CCCC[C@@H]1C(=O)O	inactive
COC(=O)C(C(=O)OC)c1cc(NS(=O)(=O)c2c(C)cc(C)cc2C)c2ccccc2c1O	inactive
Cc1cc(C)c(S(=O)(=O)Nc2ncnc3ccccc23)c(C)c1	inactive
O=C1c2ccccc2C(=O)N1C[C@H]1NCCc2ccccc21	inactive
COC(=O)C1CCCCC1C(=O)N1CCc2ccccc2C1CN1C(=O)c2ccccc2C1=O (centres undefined)	inactive
O=C(O)C1CCCCC1C(=O)N1CCc2ccccc2C1CN1C(=O)[C@H]2CCCC[C@H]2C1=O (some centres undefined)	inactive
O=C(O)[C@H]1CCCC[C@H]1C(=O)N1CCC2=C(CCCC2)C1CN1C(=O)c2ccccc2C1=O (some centres undefined)	inactive
C[C@@H](NC(=O)C1CCCC[C@H]1C(=O)O)c1ccccc1 (mixture of isomers)	inactive
Cc1ccc(S(=O)(=O)NC[C@@H]2c3ccccc3CCN2C(=O)[C@@H]2CCCC[C@@H]2C(=O)O)c(C)c1	inactive
O=S(=O)(Nc1nc(NCC2CCCCC2)nc2ccccc12)c1ccccc1	inactive
Cc1ccc(S(=O)(=O)NC(=O)[C@@H]2c3ccccc3CCN2C(=O)[C@@H]2CCCC[C@@H]2C(=O)O)cc1	inactive
O=C1c2ccccc2C(=O)N1C[C@@H]1c2ccccc2CCN1C(=O)C1CCCCC1	inactive
O=C(O)C1CCCCC1C(=O)NCC1c2ccccc2CCN1C(=O)Cc1ccccc1 (centres undefined)	inactive
O=C(O)C1CCCCC1C(=O)N1CCCCC1CN1C(=O)c2ccccc2C1=O (centres undefined)	inactive
C[C@H](NC(=O)C1CCCC[C@H]1C(=O)O)c1ccccc1 (mixture of isomers)	inactive
O=C(Oc1cc(CN2C(=O)c3ccccc3C2=O)c2ccccc2[n+]1[O-])c1cccc(Cl)c1	inactive

SMILES	outcome
O=C(O)C1CCCCC1C(=O)N1CCc2ccccc2[C@H]1C(=O)NC12CC3CC(CC(C3)C1)C2 (some centres undefined)	inactive
O=C(O)c1ccccc1C(=O)N1CCc2ccccc2C1CN1C(=O)c2ccccc2C1=O (centres undefined)	inactive
CCOC(=O)C(C(=O)OCC)c1nc(NS(=O)(=O)c2c(C)cc(C)cc2C)c2ccccc2n1	inactive
O=C1c2ccccc2C(=O)N1C[C@@H]1c2ccccc2CCN1C(=O)OCc1ccccc1	inactive
O=C(O)[C@@H]1CCCN1C(=O)N1CCc2ccccc2[C@H]1CN1C(=O)c2ccccc2C1=O	inactive
O=C(NC[C@@H]1c2ccccc2CCN1C(=O)[C@@H]1CCCC[C@@H]1C(=O)O)c1ccccc1CO	inactive
Cc1ccc(S(=O)(=O)Nc2cc(C(C(=O)OC(C)C)C(=O)C(F)(F)F)c(O)c3ccccc23)c(C)c1 (centres undefined)	inactive
Cc1cc(C)c(S(=O)(=O)Nc2cc(C(C(=O)OCc3ccccc3)C(=O)OCc3ccccc3)c(O)c3ccccc23)c(C)c1	inactive
O=C(O)Cc1ccccc1C(=O)N1CCc2ccccc2[C@H]1CN1C(=O)c2ccccc2C1=O	inactive
O=C(O)C1CCCCC1C(=O)N1CCc2ccccc2C1CN1Cc2ccccc2C1=O (centres undefined)	inactive
Cc1ccc(S(=O)(=O)NNc2nc(C(C(=O)OC(C)C)C(=O)C(F)(F)F)nc3ccccc23)cc1 (centres undefined)	inactive
O=C(O)[C@H]1C2C=CC(C2)[C@H]1C(=O)N1CCc2ccccc2C1CN1C(=O)c2ccccc2C1=O (some centres undefined)	inactive
CCOC(=O)Cc1nc(NS(=O)(=O)c2c(C)cc(C)cc2C)c2ccccc2n1	inactive
Cc1cc(C)c(S(=O)(=O)Nc2nc(N(C)C)nc3ccccc23)c(C)c1	inactive
CCOC(=O)C(C(=O)OCC)c1cc(CNS(=O)(=O)c2ccc(C)cc2C)c2ccccc2n1	inactive
CC(=O)Nc1cc(NS(=O)(=O)c2c(C)cc(C)cc2C)c2ccccc2c1O	inactive
O=C(O)CC(=O)N1CCc2ccccc2C1CN1C(=O)c2ccccc2C1=O (centres undefined)	inactive
